High-throughput results (PubChem)
VLA-4 inh = inhibition in a human VLA-4 binding assay; 330,000 compounds, 0.2% hits; inhibition, % (about 7 µM as worked out from the volumes in the protocol); P13612; VLA-4 expressing cells, ligand binding flow cytometry; in the data active = inhibition above about 50%
PG9 binder = PG9 antibody binding by small molecule | inhibition, % at 6.7 µM | 360,000 compounds, 0.43% hits | TR-FRET gp120-PG9 antibody binding | AID 624416; in the data active = inhibition above about 8.5%
Exocytosis inh = blocks lytic granule exocytosis. 360,000 compounds, 0.66% hits. inhibition, % at 10 µM. TALL-104 LAMP-1 surface exposure, flow cytometry; cells stimulated with thapsigargin and PMA. AID 651702;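 active = inhibition above about 55%, limit read from the data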
ABCB6 inh MLPCN = inhibitors of human ABC transporter ABCB6; Q9NP58; K562-ABCB6 porphyrin accumulation, flow cytometry, 1 h; hits give low values; fluorescence ratio to DMSO, % at 10 µM; 360,000 compounds, 0.19% hits;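 active = fluorescence ratio to DMSO below 75%, the collection mean minus 3 SD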;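 note: signal is porphyrin accumulated inside mitochondria; 100% equals median channel fluorescence of DMSO control wells; lower ratio means ABCB6 inhibition with less porphyrin fluorescence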
Target sequence (Q9NP58 whole entry, looked up): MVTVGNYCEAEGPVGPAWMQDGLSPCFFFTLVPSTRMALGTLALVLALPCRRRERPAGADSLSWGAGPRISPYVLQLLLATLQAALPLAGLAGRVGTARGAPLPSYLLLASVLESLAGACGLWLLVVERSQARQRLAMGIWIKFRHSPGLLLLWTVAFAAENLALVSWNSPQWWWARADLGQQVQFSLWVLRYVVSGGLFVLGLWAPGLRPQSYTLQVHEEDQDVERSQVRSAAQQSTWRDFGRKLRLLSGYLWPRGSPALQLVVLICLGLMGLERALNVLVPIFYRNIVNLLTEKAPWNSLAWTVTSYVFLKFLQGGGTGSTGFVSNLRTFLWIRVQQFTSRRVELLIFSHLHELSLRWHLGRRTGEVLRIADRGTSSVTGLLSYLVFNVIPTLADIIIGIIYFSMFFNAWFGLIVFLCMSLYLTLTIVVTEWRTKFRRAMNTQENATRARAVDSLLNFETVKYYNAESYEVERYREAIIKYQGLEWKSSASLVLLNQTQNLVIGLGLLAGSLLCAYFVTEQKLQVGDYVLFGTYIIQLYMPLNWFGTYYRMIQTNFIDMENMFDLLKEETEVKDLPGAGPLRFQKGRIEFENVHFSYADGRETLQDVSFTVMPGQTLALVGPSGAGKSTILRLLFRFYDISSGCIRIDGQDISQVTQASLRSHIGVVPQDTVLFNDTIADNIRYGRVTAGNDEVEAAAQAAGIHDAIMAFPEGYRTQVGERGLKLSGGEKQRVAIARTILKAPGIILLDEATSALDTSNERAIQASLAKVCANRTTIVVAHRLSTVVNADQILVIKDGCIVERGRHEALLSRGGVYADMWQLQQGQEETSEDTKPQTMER
Rev-erbA mod = modulates human Rev-erb alpha binding to DNA; Rev-erbα–FITC-DNA binding, fluorescence polarization, 90 min; activity, % at 10 µM; 370,000 compounds, 0.79% hits; AID 1259318;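 active = activity above about 14%, limit read from the data; passing the limit was not always enough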;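 note: 0% = DMSO wells with 35 nM protein and 100% = DMSO wells with 750 nM protein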
NR1D1 mod conf = confirmation of modulators of human Rev-erb alpha DNA binding; shares compounds with Rev-erbA mod; Rev-erb alpha FITC-DNA binding, fluorescence polarization, 90 min; activation, % at 25 µM; 3,000 compounds, 61% hits; AID 1259319;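 active = activation at or above a set limit, or at least 3 SD above the negative control mean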;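 note: 0% = 35 nM protein with DMSO and 100% = 750 nM protein high control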
RORg counter = counter-screen for Rev-erb alpha modulators: RORgamma DNA binding; shares compounds with Rev-erbA mod; purified RORgamma protein-FITC-DNA binding, fluorescence polarization; IC50, µM; 910 compounds, 8% hits; AID 1259320;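 active = Compounds whose fitted half-maximal concentration for disrupting protein-DNA binding is below 10 micromolar; the record names Rev-erb in its text, so the target is in doubt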
* hit, by the source's call; i = inactive; . = not tested or not shown. Rows were chosen to be rich in hits. Some 2% of all compounds tested hit in one or more screens of this group.

SMILES | VLA-4 inh | PG9 binder | Exocytosis inh | ABCB6 inh MLPCN | Rev-erbA mod | NR1D1 mod conf | others
CCOC(=O)[C@@]12CN(C(=O)OC(C)(C)C)CC=C1N(Cc1ccc(OC)cc1)C(=O)[C@H]2CC(=O)N1CCOCC1 | . | . | . | . | 1.2 | .
N#C/C(=C/C1=C(N2CCOCC2)C(=C/c2ccccc2)/CC1)C(=O)Nc1ccccc1F | . | -1.6 | 0.3 | i | 19.0* | 18.0*
Cc1nn(-c2ccc(Cl)cc2)c2sc(C(=O)c3c(N)n(C)c(=O)n(C)c3=O)cc12 | 27.6 | 1.0 | 2.9 | 104.0 | 30.8* | 38.1* | RORg counter=>40
COc1ccc(NC(=O)CSc2nnc(-c3n[nH]c4c3CCC4)n2N)cc1 | . | . | . | . | 6.7 | .
CCOC(=O)[C@@]12CCCC=C1N(CCc1ccc(Cl)cc1)C(=O)[C@H]2CC(=O)NCc1ccc(C)o1 | . | . | . | . | 2.4 | .
COc1ccc(C2NC(=O)NC(C)=C2C(=O)OC2CCCC(C)C2)cc1 (configuration not stated) | -14.5 | 1.7 | -27.2 | 101.0 | 18.4* | 8.4
CCCCCCCCN1CCS(=O)(=O)N(Cc2ccc(Cl)cc2)C(C(=O)OC)C1 (configuration not stated) | . | . | . | . | 1.2 | .
c1ccc2c(c1)[nH]c1ccncc12 | -3.4 | -0.6 | 4.9 | 103.0 | 0.0 | .
CS(=O)(=O)c1ccc2nc(NC(=O)Nc3ccc(Cl)c(Cl)c3)sc2c1 | 14.7 | -1.3 | 1.7 | 95.0 | 7.7 | .
Cc1ccc(S(=O)(=O)c2nnn3c2nc(N2CCN(c4ccccn4)CC2)c2ccccc23)cc1C | 20.1 | 1.0 | 8.3 | 96.0 | 71.8* | 62.5* | RORg counter=>40
Clc1ccc(OCc2nn3c(-c4ccccc4)nnc3s2)c(Cl)c1 | 10.6 | 0.8 | 2.0 | 91.0 | 25.8* | 34.8*
Cc1c2ccccc2nc2c(F)c(NCCO)c(F)c(F)c12 | -67.6 | -5.2 | -2.3 | 235.0 | -2.8 | .
CC1CCN(c2ccc3c(c2)S(=O)(=O)c2cccc(C(=O)NC[C@@H]4CCCO4)c2C3=O)CC1 | -17.0 | -1.8 | -0.2 | 107.0 | 17.9* | 5.5
O=C(c1ccc(Cl)cc1)c1cnc(-c2ccccc2)s1 | . | -1.2 | 2.4 | 94.0 | 9.6 | .
CCC(=O)Nc1ccc2c(c1)Cc1cc(NC(=O)CC)ccc1-2 | 8.2 | -0.6 | -1.3 | 94.0 | -3.0 | .
CN(C)c1ccc(N=Nc2ccccc2C(=O)OCC(=O)N2CCCC2)cc1 | -8.0 | -8.4 | -2.4 | 100.0 | 36.2* | 40.1* | RORg counter=1.25*
COc1ccc(-c2nn(CC(=O)Nc3ccc(Cl)c(Cl)c3)c(=O)c3ccccc23)cc1 | -0.7 | 1.7 | 0.9 | 97.0 | 21.7* | 13.5
CCC[C@H]1[C@@H](NC(=O)c2ccc(OC)cc2)CC[C@@]23CCCN2C(=O)CCC[C@@H]13 | . | . | . | . | -3.2 | .
Nc1ccc2ccccc2c1N=Nc1ccccc1 | . | -3.4 | -8.0 | 100.0 | 23.1* | 27.1*
COCCN(Cc1cc2cc(C)ccc2n2nnnc12)C(=S)Nc1ccc(C)cc1 | -5.5 | 2.0 | -3.6 | 88.0 | 104.1* | 49.4* | RORg counter=>40
N#C/C(=C(/O)C(Cl)c1ccccc1)c1nc2ccccc2s1 (configuration not stated) | 1.6 | -1.4 | 1.7 | 100.0 | 76.3* | 48.9* | RORg counter=>40
CCN(CC)c1ccc(NC(=O)c2ccc3c(c2)OCO3)cc1 | 7.2 | -11.1 | -2.5 | 106.0 | 15.7* | 1.4
N#CCCN1CCCc2cc(N=Nc3ccc(C(F)(F)F)cc3)ccc21 | 3.3 | -1.0 | 34.5 | 99.0 | 17.5* | 21.9*
COc1ccccc1NS(=O)(=O)c1ccc(C(=O)N2CCCC(C(F)(F)F)C2)cc1 (configuration not stated) | 0.0 | 0.7 | 4.1 | 93.0 | -4.8 | .
O=C(CCCOc1ccc(Cl)cc1Cl)NNC(=O)c1ccc(NC(=O)c2ccccc2)cc1 | -5.8 | 1.6 | -2.8 | 99.0 | 73.8* | 99.0* | RORg counter=>40
SMILES | VLA-4 inh | PG9 binder | Exocytosis inh | ABCB6 inh MLPCN | Rev-erbA mod | NR1D1 mod conf | others
COc1ccc(-n2nnnc2SCC(=O)c2ccc3c(c2)OCCO3)cc1 | 4.6 | 7.7 | -1.3 | 86.0 | 63.2* | 64.5*
COC(=O)C(Cc1c[nH]c2ccccc12)NC(=O)C(C)C (configuration not stated) | 8.0 | -1.6 | -0.1 | 95.0 | -1.9 | .
Cc1ccc(F)c(S(=O)(=O)NC(=O)C2(C)CCN2C(=O)Cc2ccc(Cl)cc2Cl)c1 (configuration not stated) | . | -1.1 | 5.0 | 98.0 | -0.1 | .
C/C(=N\NC(=O)c1ccccc1OCCOc1ccccc1)c1ccccc1F | . | -1.6 | -1.8 | 96.0 | -3.2 | .
O=c1c2[nH]c3ccc(F)cc3c2ncn1CCN1CCOCC1 | 4.1 | -0.7 | -3.1 | 91.0 | -1.4 | .
CCc1ccc([C@H]2[C@@H]3C(=O)C[C@@H]4C(=O)N(C)C(=O)[C@@H]4[C@@H]3CN2S(=O)(=O)c2ccc(C)cc2)cc1 | . | 0.2 | -1.5 | 101.0 | 16.0* | 1.3
CCOc1ccc2nc(SCC(=O)NCc3ccc(OC)cc3)[nH]c2c1 | 13.9 | 0.3 | 9.5 | 94.0 | 0.7 | .
Cc1cc(C)c2cc(C#N)c(SCC(=O)NCC3CCCO3)nc2c1 (configuration not stated) | 13.7 | 0.2 | -0.8 | 87.0 | 102.7* | 87.5* | RORg counter=i
COc1ccc(C2Nc3ccccc3C(=O)N2c2ccc(F)cc2)cc1CSc1ccccn1 (configuration not stated) | -2.0 | -7.5 | 0.6 | 88.0 | 30.4* | 15.4
CS(=O)(=O)c1ccc2nc(NC(=O)c3ccc(N4C(=O)CCC4=O)cc3)sc2c1 | -9.3 | . | . | . | . | .
N#Cc1c(-c2ccccc2)cc(C2CC2)nc1SCC(=O)O | 21.6 | -0.4 | 3.2 | 97.0 | -6.6 | .
CCOc1ccccc1N=Cc1c(O)c2ccccc2oc1=O | 9.9 | 2.1 | -0.6 | 94.0 | 36.5* | 10.4
O=C(NCCOc1ccccc1)c1ccccc1Cl | 3.5 | 0.4 | -5.8 | 96.0 | -6.9 | .
NC(=S)N/N=C/c1ccc(-c2ccc(Cl)c(Cl)c2)o1 | -2.4 | -2.9 | 27.0 | 141.0 | 0.6 | .
Cc1nc(NCCc2ccc(Cl)cc2)c2nnn(Cc3ccccc3)c2n1 | 11.7 | -0.7 | -1.8 | 103.0 | 40.0* | 35.1* | RORg counter=i
CCOC(=O)c1c(NC(=O)COC(=O)c2ccc(O)cc2)sc(C(=O)NC)c1C | -7.3 | -0.5 | 3.5 | 95.0 | 38.1* | 29.3*
C=CCOC(=O)C(CO)NC(=O)CCCC(=O)O (configuration not stated) | . | . | . | . | 1.5 | .
Cc1c(NC(=O)c2ccc3c(c2)OCO3)cccc1-c1nc2ccccc2s1 | -13.7 | 2.0 | -0.8 | 95.0 | 13.0 | .
OC(c1ccccc1)(c1ccccc1)C1CCN(CCCNc2ccc(C(F)(F)F)cc2)CC1 | . | . | . | . | 0.6 | .
COc1ccc(NC(=O)NNC(=O)COc2ccc3cc(Br)ccc3c2)cc1 | 11.4 | 1.2 | -8.4 | 101.0 | 15.7* | 7.7
CCCCCCSc1ccc(-c2nc3ccc(Cl)cn3c2NC2CCCCC2)cc1 | -10.2 | 1.2 | -0.7 | 102.0 | 22.8* | 22.4*
CCc1nnc(NC(=O)CSc2nc3cc(OC)ccc3cc2C)s1 | -6.8 | -0.1 | 5.1 | 100.0 | 164.8* | 12.4
COc1ccc(-c2nnc(SCC(=O)Nc3cccc4ccccc34)n2Cc2ccco2)cc1 | . | . | . | . | -1.5 | .
